# SUMO Mot1 rescue: inhibitors of SUMOylation pathway: yeast Mot1-301 growth rescue; S. cerevisiae Mot1-301 growth rescue, ATP luminescence, 38.5C; percent above DMSO median, 100 means doubled; growth rescue, % at 18.8 µM; 1% of 320,000 active; AID 2716;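 active = every valid replicate shows activation above 250% relative to neutral control wells; inactive = the rest, any valid replicate at or below 250%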;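 also: OY570 slx delta 5 strain wells were the positive control but not used for scaling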
# ATG4B inh: ATG4B (human) cysteine protease inhibition; Q9Y4P1; ATG4B cleavage of LC3-PLA2, NBD-HPC fluorescence, 1 h; 0.51% of 340,000 active; inhibition, % at 8.33 µM; AID 504462; in the data active = inhibition above about 40%
# FAS-TE inh: inhibitors of human fatty acid synthase thioesterase domain | P49327 | recombinant FAS-TE, OMFH fluorogenic substrate, fluorescence endpoint | inhibition, % at 15 µM | 0.67% of 360,000 active | AID 602261;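 active = compounds whose normalised, plate-corrected inhibition of enzyme fluorescence in the single-dose primary screen is 50% or more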;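 also: 0% = DMSO with enzyme and 100% = substrate without enzyme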
# Calb FLC: C. albicans growth modulation with fluconazole | C. albicans CaCi-2 (fluconazole-resistant clinical isolate) + fluconazole, Alamar Blue growth, 48 h | growth inhibition, % (concentration not given with the values) | 0.57% of 300,000 active | AID 1979;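 active = growth inhibition above about 58% in most replicates, limit read from the data, passing the limit was not always enough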;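 also: all wells also contain fluconazole at 8 µg/ml as a sub-toxic cotreatment; 0% = median of DMSO wells and 100% = median of geldanamycin control wells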
# NadD block: NadD (S. aureus) enzyme inhibition. purified NadD enzyme, colorimetric absorbance read-out. inhibition, % at 20 µM. 0.78% of 360,000 active; in the data active = inhibition above about 26%
# Mot1 SUMO dose: yeast SUMO pathway inhibition in dose response | 2,300 tested, under 10 active | S. cerevisiae Mot1-301 galactose growth, ATP luminescence, 24 h; -100 = growth of slx-deleted rescue strain | growth activity, percent, % at 42 µM | AID 493004 | shares compounds with SUMO Mot1 rescue;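 active = Signal drops as the depositor expects, and the fitted half-maximal dose is no more than ten times the top valid tested dose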;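 also: more negative values mean stronger growth rescue toward the control strain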
# Starred values were filed as active, the others as inactive; nt = no result given; + = active, no number. An excerpt weighted towards active compounds, which were near 3.1% of everything screened.
SMILES,SUMO Mot1 rescue,ATG4B inh,FAS-TE inh,Calb FLC,NadD block,Mot1 SUMO dose
O=C(O)CC(NC(=S)NCc1ccccc1)C(=O)O (configuration not stated),27.8,0.4,-7.2,-20.2,9.5,nt
Cc1nc(SCC(=O)O)n[nH]1,+,-4.5,-2.5,8.8,-3.0,-0.1
CCCCOC(=O)/C(=C/C=C/c1ccccc1)NC(=O)c1ccccc1,815.0*,1.0,17.4,-8.8,-4.4,-0.5
NC(=S)NNc1ccnc2cc(Cl)ccc12,13.8,-12.1,-4.5,3.6,-2.5,nt
CCC(OC(=O)CN1C(=O)C(=O)c2ccccc21)C(=O)Nc1ccccc1OC (configuration not stated),nt,-9.4,-0.1,-10.2,-8.3,nt
Cc1ncc(CN2CCC(C(=O)Nc3cccc(-c4cscn4)c3)CC2)cn1,-0.8,29.9,-5.0,0.2,2.5,nt
CCOC(=O)C1(Cc2cccc(Cl)c2)CCCN(C(=O)C(C)(C)C)C1 (configuration not stated),25.8,3.6,5.1,1.7,-2.1,nt
COc1ccccc1NC(=S)N(Cc1ccccc1)Cc1cccs1,+,-3.3,3.1,-0.1,-2.1,-0.1
CCC(O)C1CCN(C(=O)c2ccc(OC3CCN(Cc4ccccn4)CC3)cc2)CC1 (configuration not stated),12.9,-4.7,-3.5,-9.1,6.3,nt
N#CCCN(Cc1cccnc1)C(=O)Nc1cccc(Cl)c1,+,5.7,0.7,4.8,3.3,0.3
Cc1ccsc1C(=O)NCCc1ccc(S(N)(=O)=O)cc1,764.9*,-0.1,-6.8,4.6,-1.2,0.0
COc1ccc(Cc2nnc(NCCO)[nH]c2=O)cc1,446.5*,1.7,-6.1,18.5,-3.5,-0.2
Cc1oc2ccc(OC(=O)c3cccs3)cc2c1C(=O)OC(C)C,901.7,4.8,24.8,-14.7,-3.6,nt
CCCNC(=O)C1(C)CCCN(Cc2csc3ccccc23)C1 (configuration not stated),nt,nt,0.5,nt,1.8,nt
CN(CC(=O)Nc1ccccc1Sc1ccccc1)Cc1nc2ccccc2c(=O)[nH]1,704.3*,-4.0,3.5,2.7,-5.8,-0.3
Cc1ccc(NC(=O)CSc2nnc(-c3ccoc3C)n2CCCN(C)C)cc1Cl,-14.6,-6.8,1.1,11.0,-6.2,nt
COc1cccc2c1Oc1ncccc1N(C(=O)CCC(=O)NCc1ccccc1)C2,-16.4,-1.0,-4.6,39.6,-3.9,nt
O=[N+]([O-])c1ccc(O)c(/C=N/Nc2ccccn2)c1,0.2,13.2,7.5,-5.8,1.6,nt
Cc1ccc(C(C(=O)NC2CCCCC2)N(CCC(C)C)C(=O)CNC(=O)c2ccco2)o1 (configuration not stated),+,-11.5,3.3,-2.3,-1.1,-1.1
O=C(/C=C/c1ccc(-c2ccccc2[N+](=O)[O-])o1)c1ccc(Br)cc1,2.2,9.3,21.9,9.1,-6.9,nt
CCOC(=O)C1=C(C(F)(F)F)Nc2ncnn2C1c1ccc(OC)cc1OC (configuration not stated),-24.4,-1.4,-7.5,9.5,-7.1,nt
Cc1ccc2nc(NC(=O)C3CCN(S(=O)(=O)c4cccnc4)CC3)sc2c1,774.5*,-7.2,1.3,16.8,-7.4,0.3
CN(C)CCCNC(=O)c1cc(C(=O)c2ccccc2)c[nH]1,-15.2,-1.6,-4.5,8.9,-6.0,nt
O=C(CSc1nnnn1-c1ccccc1)Nc1ncc(Cc2ccccc2Cl)s1,-1.6,-2.2,2.2,2.3,1.2,nt
COc1ccc(C2=Nn3c(nnc3-c3ccco3)SC2)cc1,532.8*,-5.1,-6.7,23.1,1.2,-0.6
SMILES,SUMO Mot1 rescue,ATG4B inh,FAS-TE inh,Calb FLC,NadD block,Mot1 SUMO dose
C[C@H](NC(=O)c1nc[nH]c1C(=O)N1CCN(c2ccccc2)CC1)C(=O)OCc1ccccc1,-21.0,-7.2,-2.7,-1.0,9.2,nt
CCCCc1ccc(NC(=O)CSc2nc(=O)n(CCN3CCOCC3)c3c2CCC3)cc1,201.4,-1.8,2.7,23.6,-1.8,nt
COc1ccc(NC(=O)Nc2ccccc2C(=O)N2CCCC2)cc1,739.5*,-8.8,-4.6,20.4,-4.9,-0.3
CCNc1ccccc(C(=O)/C=C/c2ccc3c(c2)OCO3)c1=O,438.6*,7.9,0.3,-8.1,22.2,-0.4
COc1ccccc1CNCc1cc(OC)c(OC)c(OC)c1,+,0.9,-5.0,-8.8,1.7,-0.5
CSc1ccccc1NC(=O)CN(Cc1ccc(Cl)cc1)S(C)(=O)=O,-28.6,-7.1,11.5,20.0,-6.6,nt

# Bioassay records as filed in PubChem BioAssay.
